Results filed as inconclusive are left out. Where a call stands in place of a potency, no number is given. Active and inactive are the calls of the source. The call rests on the fitted dose curve; in most records, active means well fitted curve in the direction sought with a large enough effect; inconclusive means small, poorly fitted or top-dose-only effect, or another doubt; inactive means no such curve, though single readings can be large; an effect the other way counts as inactive or inconclusive.
Tests used:
[1] = system: Zika virus NS2B-NS3 protease; assay: Primary screen GU AMC qHTS for Zika virus inhibitors (AID 1347154); details: Zika NS2B-NS3 unlinked protease, AMC fluorogenic substrate; series mostly up to 54.1 µM; further: nearly all actives have a fitted effect of over 70% in size
Outline: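 Fluorogenic AMC-substrate cleavage by noncovalent NS2B-NS3 protease complex (25 nM, pH 8.0 Tris buffer with Tween 20) followed for 15 minutes at room temperature (~20% conversion). Percent inhibition from ex340/em450 signal change, fitted by 4-parameter Hill equation.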

[2] = molecular target: Lysine-specific demethylase 5B (Homo sapiens) (UniProt Q9UGL1); assay: Optimization screen for KDM5B Histone Demethylases FDH coupled qHTS against the LOPAC library (AID 1347166); details: KDM5B demethylation, FDH-coupled NADH fluorescence (FDH is formaldehyde dehydrogenase); series mostly up to 57.5 µM
Outline: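 KDM5BDeltaAP (200nM final) in 50mM HEPES pH 7.5, 0.01% Tween-20 was preincubated with compound for 10 min at room temperature. A substrate mix of 12.5uM H3K4Me3, 25uM a-ketoglutarate, ascorbate, Fe2+, NAD+ and formaldehyde dehydrogenase was then added. NADH fluorescence (340/450 nm) was read initially and after 30 min.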

[3] = system: Zika virus NS2B-NS3 protease (linked construct); assay: Primary screen NINDS Rhodamine qHTS for Zika virus inhibitors (AID 1347160); details: purified NS2B-NS3 protease, Rhodamine110 substrate fluorescence; series mostly up to 15.1 µM; further: nearly all actives have a fitted effect of over 55% in size
Outline: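 Each compound, titrated, sat 15 min with 25 nM linked protease before 1.5 microM Rhodamine110 substrate went in. Fluorescence gain over the next 15 min, in pH 8.0 Tris with Tween 20, gave Hill-fitted curves.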

[4] = system: Zika virus NS2B-NS3 protease (linked construct); assay: Confirmatory screen NINDS AMC qHTS for Zika virus inhibitors (AID 1347152); details: Purified linked NS2B-NS3, AMC substrate fluorescence; series mostly up to 56.6 µM;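 further: AMC fluorescence gain from cleaved Bz-Nle-KRR-AMC substrate over 15 min; top concentration of the series differs between compounds; nearly all actives have a fitted effect of over 70% in size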
Excerpt: Assay Submitters (PI): Avindra Nath, Ph.D., National Institute of Neurological Disorders and Stroke (NINDS), Bethesda, MD Radhakrishnan Padmanabhan, Ph.D., Georgetown University (GU), Washington D.C. Zika Virus causes congenital defects, including microcephaly and is associated with Guillain-Barre syndrome, eningoencephalitis and myelitis in infected adult. […] Using a target-based approach, we hope to establish a screening paradigm to uncover novel, cell-active NS2B-NS3 protease (Zika Virus) specific inhibitors from NCATS' collection of small molecules using qHTS. […] Four assay panel was created to identify potential Zika Virus inhibitors. Namely, (1) GU unlinked NS2B-NS3 AMC tagged protease qHTS, (2) GU unlinked NS2B-NS3 Rhodamine tagged protease qHTS, (3) NINDS linked NS2B-NS3 AMC tagged protease qHTS, (4) NINDS linked NS2B-NS3 Rhodamine tagged protease qHTS. Active compounds were re-acquired and re-screened to confirm inhibition. Inhibitors were further screened against various confirmatory and counterscreens in dose response format. Early Translation Branch (ETB) National Center for Advancing Translational Sciences (NCATS), Rockville, MD National Institute of Health (NIH), Bethesda, Maryland
Materials: For the linked assay, Nath lab (NINDS) provided the purified linked NS2B-NS3 protease which is consists of hydrophilic domain of NS2B linked to the NS3 protease domain by a flexible (-[…]-) linker. Control compound aprotinin is obtained from Thermo Scientific (#78432; Waltham, Massachusetts). NS2B-NS3 AMC substrate (Bz-Nle-Lys-Arg-Arg-AMC; Nle-KRR-AMC) purchased from Bachem (#I-1995; Torrance, CA). Ac-VKTGKR-AMC purchased from Genscript or Bachem, Ac-FAAGKR-AMC purchased from Genscript, Ac-GLVKRR-AMC purchased from Genscript, Ac-LKKR-AMC purchased from Genscript. NINDS AMC linked NS2B-NS3 protease qHTS protocol: Briefly, 3 microL of Zika virus linked NS2B-NS3 protease (1 nM for linked final concentration), in assay buffer (10 mM Tris-HCl pH 8.0 with 0.01% Tween 20) was dispensed into a 1,536-well solid-bottom black plate (Greiner Bio One, Monroe, NC). Twenty-three nL of compounds (final concentration range 7.28 nM to 114 microM) or control Aprotinin (final concentration range 3.47 nM to 114 microM) were transferred via Wako Pin-tool (Wako Automation, Richmond, VA). […] Plates were then read immediately on a ViewLux High-throughput CCD imager (PerkinElmer, Waltham, MA) equipped with standard UV fluorescence optics (340(30) nm excitation, 450(20) nm emission) then incubated (room temperature, protected from light) for 15 minutes (~20% conversion). The change in fluorescence intensity over the 15-minute reaction period was normalized against no-inhibitor and no-enzyme controls and the resulting percent inhibition data were fitted to a 4-parameter Hill equation. […]

[5] = system: Zika virus NS2B-NS3 protease (unlinked complex); assay: Confirmatory screen GU AMC qHTS for Zika virus inhibitors (AID 1347153); details: Recombinant NS2B-NS3 protease, AMC substrate fluorescence; series mostly up to 57.1 µM; further: nearly all actives have a fitted effect of over 70% in size
Outline: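 Unlinked NS2B-NS3 complex (25 nM) in 10 mM Tris-HCl pH 8.0, 0.01% Tween 20 preincubated 15 min with compound, then 10 microM Bz-Nle-KRR-AMC (Km 18.3 µM). Fluorescence change over 15 min, normalized, Hill-fitted.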

[6] = Confirmatory screen NINDS Rhodamine qHTS for Zika virus inhibitors (AID 1347161); details: purified enzyme assay, Rhodamine110 substrate fluorescence, 15 min; series mostly up to 114 µM;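 further: purified Zika NS2B-NS3 protease with linked NS2B cofactor domain and Rhodamine110 peptide substrate; nearly all actives have a fitted effect of over 60% in size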
Outline: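 Percent inhibition, normalized to uninhibited and enzyme-free controls, is fitted to a 4-parameter Hill equation. Fluorescence change comes from a 15-min cleavage of 1.5 microM bis-peptide Rhodamine110 substrate by 25 nM linked NS2B-NS3 at room temperature.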

[7] = Vero cells viability qHTS for Zika virus inhibitors (AID 1347167); details: cytotoxicity counter-screen (Zika); series mostly up to 45.9 µM
Outline: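 Luminescent ATP readout (CellTiter Glo) after 30 min at 37 degrees C gives viability; cells in DMEM + 4% FBS were treated 24 to 48 hours with compound, following overnight attachment.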

[8] = HepG2 cells viability qHTS for Zika virus inhibitors (AID 1347168); details: Zika counter-screen; series mostly up to 45.9 µM
Excerpt: Avindra Nath, Ph.D., National Institute of Neurological Disorders and Stroke (NINDS), Bethesda, MD
Radhakrishnan Padmanabhan, Ph.D., Georgetown University (GU), Washington D.C.
Zika Virus causes congenital defects, including microcephaly and is associated with Guillain-Barre syndrome, eningoencephalitis and myelitis in infected adult. […] Using a target-based approach, we hope to establish a screening paradigm to uncover novel, cell-active NS2B-NS3 protease (Zika Virus) specific inhibitors from NCATS' collection of small molecules using qHTS.
Four assay panel was created to identify potential Zika Virus inhibitors. Namely, (1) GU unlinked NS2B-NS3 AMC tagged protease qHTS, (2) GU unlinked NS2B-NS3 Rhodamine tagged protease qHTS, (3) NINDS linked NS2B-NS3 AMC tagged protease qHTS, (4) NINDS linked NS2B-NS3 Rhodamine tagged protease qHTS. Identified inhibitors were screened against the Vero and HepG2 cell viability assays using CellTiter Glo to exclude cytotoxic compounds.
Early Translation Branch (ETB)
National Center for Advancing Translational Sciences (NCATS), Rockville, MD
National Institute of Health (NIH), Bethesda, Maryland
Vero and HepG2 Cell Viability Assay:
Vero and HepG2 cell cytotoxicity were determined using a luminescent readout with CellTiter Glo reagent (Promega, Madison, WI), which is based on measuring the ATP content within cells. Briefly, 4 microL of Vero or HepG2 cells at 2.5 x 10^5 cells/mL in DMEM containing 4% FBS were dispensed into 1536-well solid bottom tissue treated white plate using a Multidrop Combi dispenser (Thermo Scientific). Plates were incubated at 37 degrees C, 95% humidity, and 5% CO2 overnight to allow for cell attachment. Compounds were dissolved in DMSO at different concentrations and transferred via pintool (Wako Automation), for a final concentration of 0.029 µM - 57 microM. Plates were again incubated for 24 to 48 hours, followed by a 2 microL addition of CellTiter Glo. Finally, plates were incubated for 30 minutes at 37 degrees C and 5% CO2 before being read on a ViewLux (Perkin Elmer) for luminescence.

Chain of Lysine-specific demethylase 5B (Homo sapiens) (Q9UGL1 whole entry, looked up): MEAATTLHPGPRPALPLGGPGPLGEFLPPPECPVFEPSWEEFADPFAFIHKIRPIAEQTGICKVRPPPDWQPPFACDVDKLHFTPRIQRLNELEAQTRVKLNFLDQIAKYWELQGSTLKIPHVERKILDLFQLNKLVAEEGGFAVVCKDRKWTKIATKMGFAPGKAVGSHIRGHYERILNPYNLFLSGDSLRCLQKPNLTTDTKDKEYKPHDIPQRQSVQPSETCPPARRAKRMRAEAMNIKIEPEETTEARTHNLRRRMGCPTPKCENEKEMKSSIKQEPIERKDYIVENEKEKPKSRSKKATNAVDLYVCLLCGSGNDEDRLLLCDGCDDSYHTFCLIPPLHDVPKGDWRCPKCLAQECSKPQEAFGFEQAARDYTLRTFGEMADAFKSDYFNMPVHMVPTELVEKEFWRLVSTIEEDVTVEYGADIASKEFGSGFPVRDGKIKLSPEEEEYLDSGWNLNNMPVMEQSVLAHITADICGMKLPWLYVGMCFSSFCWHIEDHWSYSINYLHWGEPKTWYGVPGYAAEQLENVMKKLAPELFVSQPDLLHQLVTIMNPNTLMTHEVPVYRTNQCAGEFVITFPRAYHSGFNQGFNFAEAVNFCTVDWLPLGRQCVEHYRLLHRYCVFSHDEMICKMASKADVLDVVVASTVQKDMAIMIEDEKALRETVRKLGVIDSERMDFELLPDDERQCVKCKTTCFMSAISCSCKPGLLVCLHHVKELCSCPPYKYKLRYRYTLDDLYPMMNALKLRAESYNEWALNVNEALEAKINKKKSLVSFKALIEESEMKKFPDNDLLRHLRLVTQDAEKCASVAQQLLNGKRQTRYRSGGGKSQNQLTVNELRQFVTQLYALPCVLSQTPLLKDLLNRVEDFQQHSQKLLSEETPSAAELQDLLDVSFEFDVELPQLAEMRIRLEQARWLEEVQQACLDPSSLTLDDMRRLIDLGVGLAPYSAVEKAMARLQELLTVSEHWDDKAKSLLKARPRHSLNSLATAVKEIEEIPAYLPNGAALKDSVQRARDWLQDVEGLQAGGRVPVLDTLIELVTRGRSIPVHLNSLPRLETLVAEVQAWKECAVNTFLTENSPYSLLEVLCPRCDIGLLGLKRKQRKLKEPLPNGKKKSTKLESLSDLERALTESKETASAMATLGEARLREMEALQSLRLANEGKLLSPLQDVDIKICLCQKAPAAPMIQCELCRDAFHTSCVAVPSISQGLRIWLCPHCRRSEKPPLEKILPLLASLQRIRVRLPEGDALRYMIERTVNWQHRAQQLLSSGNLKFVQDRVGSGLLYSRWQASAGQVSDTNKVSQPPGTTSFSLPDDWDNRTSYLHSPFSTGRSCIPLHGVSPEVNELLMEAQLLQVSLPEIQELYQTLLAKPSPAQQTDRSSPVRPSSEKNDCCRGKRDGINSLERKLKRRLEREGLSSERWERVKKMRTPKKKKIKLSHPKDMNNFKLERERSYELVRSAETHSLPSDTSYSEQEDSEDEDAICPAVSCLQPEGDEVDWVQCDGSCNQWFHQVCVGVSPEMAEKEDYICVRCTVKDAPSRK

In the case of `NC(=Nc1ccccc1)Nc1ccccc1`, the outcome [1] is reported as “inactive”.

In the case of `CCCNC(C)C(=O)Nc1ccccc1C` (configuration not stated), the outcome [1] is reported as “inactive” and the Potency [2] is reported as “inactive”.

With `CCn1cc(C(=O)O)c(=O)c2cc3c(cc21)OCO3` the outcome [1] was “inactive”.

In the case of `CC1=C(C)C(=O)C(CCCCC#CCCCC#CCO)=C(C)C1=O`, the outcome [1] is reported as “inactive”.

With `COc1ccc(CN(CCN(C)C)c2ccccn2)cc1` the outcome [1] was “inactive” and the Potency [2] was “inactive”.

With `CCCOc1ccccc1-c1nc2n[nH]nc2c(=O)[nH]1` the outcome [1] was “inactive”.

With `CN(C)CCCN1c2ccccc2Sc2ccccc21` the outcome [1] was “inactive” and the Potency [2] was “inactive”.

With `CCCCNC(=O)NS(=O)(=O)c1ccc(C)cc1` the outcome [1] was “inactive” and the Potency [2] was “inactive”.

For `CCn1ccnc1CC1COc2ccccc2O1` (configuration not stated), the outcome [1] was “inactive” and the Potency [2] was “inactive”.

For `C[C@]12CCC(=O)C=C1CC[C@@H]1[C@@H]2C(=O)C[C@@]2(C)[C@H]1CC[C@]2(O)C(=O)CO`, the outcome [1] was “inactive” and the Potency [2] was “inactive”.

For `CCN(CC)CCCN(c1ccccc1)C1Cc2ccccc2C1`, the outcome [1] was “inactive” and the Potency [2] was “inactive”.

For `COCCOC(=O)C1=C(C)NC(C)=C(C(=O)OC(C)C)C1c1cccc([N+](=O)[O-])c1` (configuration not stated), the outcome [1] was “inactive” and the Potency [2] was “inactive”.

In the case of `CCCCOCCOCCOCc1cc2c(cc1CCC)OCO2`, the outcome [1] is reported as “inactive”.

For `Nc1ncn([C@@H]2O[C@H](CO)[C@@H](O)[C@H]2O)c(=O)n1`, the outcome [1] was “inactive” and the Potency [2] was “inactive”.

For `CCn1nc(C(=O)O)c(=O)c2cc3c(cc21)OCO3`, the outcome [1] was “inactive” and the Potency [2] was “inactive”.

In the case of `CNCCC(Oc1ccccc1OC)c1ccccc1` (configuration not stated), the outcome [1] is reported as “inactive” and the Potency [2] is reported as “inactive”.

In the case of `CCCN1C[C@H](CSC)C[C@@H]2c3cccc4[nH]cc(c34)C[C@H]21`, the outcome [1] is reported as “inactive”, the outcome [3] is reported as “inactive” and the Potency [2] is reported as “inactive”.

With `CCN1CCc2nc(N)oc2CC1` the outcome [4] was “inactive”, the outcome [5] was “inactive” and the outcome [1] was “inactive”. For the same compound, the Potency [6] was “inactive”, the Potency [2] was “inactive” and the outcome [7] was “inactive”. For the same compound, the outcome [8] was “inactive”.

Source: PubChem BioAssay (NCATS)
